# Rows were chosen to be rich in hits. Some 2.7% of all compounds tested hit in one or more screens of this group.
# Tau fluor cs: Counterscreen qHTS for Inhibitors of Tau Fibril Formation, Fluorescence Polarization; tau K18 P301L Alexa594 fluorescence, heparin fibrillization; hit rate 0.93% among 280,000; Potency, µM (highest dose often 57.7 µM), for inactives: at the top dose activity change, negative = decrease; note: potency is the fitted concentration of half-maximal effect; nearly all actives have a fitted effect of over 55% in size
#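 Human K18 P301L tau (15 uM unlabeled plus 0.24 uM Alexa 594-labeled, final) in 100 mM sodium acetate pH 7 was mixed with compound and 20 uM heparin and incubated 6 hr at 37 C.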
# Tau FP inhib: qHTS for Inhibitors of Tau Fibril Formation, Fluorescence Polarization. hit rate 0.39% among 280,000. K18 P301L tau heparin fibrillization, Alexa594 FP, 6 h. Potency, µM (highest dose often 57.7 µM), without a hit: at the highest dose activity, negative = inhibition, actives largely listed as inhibitors; note: potency is the fitted concentration of half-maximal effect; nearly all actives have a fitted effect of over 55% in size
# Target sequence (P10636 561-689 P618L limits assumed): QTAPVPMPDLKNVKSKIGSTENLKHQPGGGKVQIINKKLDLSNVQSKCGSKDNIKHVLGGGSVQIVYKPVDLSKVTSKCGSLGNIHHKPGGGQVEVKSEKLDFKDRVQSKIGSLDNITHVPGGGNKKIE
#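 FP of Alexa 594-tau after heparin (20 uM) induction. Substrate: human K18 P301L, 15 uM unlabeled, 0.24 uM labeled. Buffer 100 mM sodium acetate pH 7. 6 hr, 37 C.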
# Coupling enz: qHTS Assay for Inhibitors of Fructose-1,6-bisphosphate Aldolase from Giardia Lamblia: Coupling assay counterscreen | AID 2472, 2010 | coupling enzyme system counterscreen, AmpLite Red fluorescence | activity change, negative = inhibition, % at 58.2 µM, hits read low | hit rate 0.67% among 290,000; in the data active = activity change below about -30%
#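 Fluorescence at 525 nm excitation and 598 nm emission measured inhibition of the coupled detection system without aldolase. Compounds (at 57.5 uM final) were preincubated 10 min at room temperature with coupling enzyme reagent before a 20 min substrate/AmpLite Red step.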
# Tau ThT inhib: qHTS for Inhibitors of Tau Fibril Formation, Thioflavin T Binding; Microtubule-associated protein tau (Homo sapiens), P10636; recombinant tau K18 P301L, heparin-induced fibrillization, ThT fluorescence; Potency, µM (series often up to 57.4 µM), for inactives: top-dose activity, negative = inhibition, hits mostly inhibitors; hit rate 2.1% among 270,000; note: potency is the fitted concentration of half-maximal effect; nearly all actives have a fitted effect of over 55% in size
#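 ThT emission at 510 nm, taken 1 hr after adding 30 uM dye, quantifies aggregates formed when 20 uM heparin acts on human tau K18 P301L for 6 hr at 37 C.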
# * hit, by the source's call; ? = inconclusive; · = no result shown; [ ] = another dose, or the depositor's remark. Unless noted, calls come from the whole dose curve; as a rule, active = well fitted curve in the direction sought with a large enough effect; inconclusive = small, poorly fitted or top-dose-only effect, or another doubt; inactive = no such curve, though single readings can be large; an effect the other way counts as inactive or inconclusive. % is set by controls: 0 for no effect and ±100 for the full control effect.
SMILES,Tau fluor cs,Tau FP inhib,Coupling enz,Tau ThT inhib
CCC(=O)N1c2ccccc2CC1C(=O)NCCN1CCN(c2cc(Cl)ccc2C)CC1 (configuration not stated),-9%,8%,·,-16%
O=C(Cn1c(=O)n(Cc2nc(-c3ccccc3)no2)c(=O)c2cc3c(cc21)OCO3)Nc1ccc(Cl)cc1,-11%,20µM*,·,24%
O=C(Nc1cccc(Cl)c1)c1cc(N=Nc2ccc([N+](=O)[O-])cc2Cl)ccc1O,1.1µM*[quencher],8.9µM*,3,0.89µM*
CCOC(=O)c1sc(Nc2nc3cc4c(cc3s2)OCO4)cc1C,4.5µM*[quencher],-2%,-1,?
NS(=O)(=O)c1ccc(Nc2nc3ccccc3nc2NS(=O)(=O)c2cccc([N+](=O)[O-])c2)cc1,?,8%,3,11µM*
CC(C)S(=O)(=O)c1csc(NC(=O)Nc2ccc(Cl)cc2)c1,16µM*[quencher],?,-5,-4%
O=C(Nc1cccc(S(=O)(=O)N2CCCCCC2)c1)c1cc(=O)c2ccccc2o1,14µM*[quencher],?,-3,-9%
COc1ccc(Nc2nc(N)c3cc(OC)c(OC)cc3n2)cc1,11µM*[quencher],?,·,?
O=C(Nc1ccccc1F)c1nc(S(=O)(=O)Cc2ccccc2F)ncc1Cl,-8%,2%,·,?
N#CC1=C(N)C(C#N)(C#N)C(c2ccc[nH]2)C2CCCC=C12 (configuration not stated),?,?,-17,14µM*
Cc1ccc(O)c(N=Cc2cc(Cc3ccccc3)cc([N+](=O)[O-])c2O)c1,?,?,-11,8.9µM*
CN(C)c1ccc(/C=C/c2ccc3ccccc3[n+]2C)cc1,0.5µM*[fluorescent],11%,-5,0.56µM*
CC1=C(C(=O)c2ccccc2)C(c2ccc(O)cc2)NC(=S)N1 (configuration not stated),-1%,-2%,5,-3%
CCOC(=O)c1cc(-c2ccc(C)cc2)nn1Cc1ccccc1,-13%,-9%,·,-10%
CCOc1ccc2c(c1)C(C)=CC(C)(C)N2S(=O)(=O)c1ccc(F)cc1,·,·,-1,·
O=[N+]([O-])c1ccc(/C=N/N=C/c2ccc([N+](=O)[O-])o2)o1,?,?,-20,13µM*
COc1cccc(-n2cn[nH]c2=S)c1,-9%,-3%,3,-9%
O=C(Nc1cccc(Br)c1)Nc1nc2c(s1)CCCCCC2,3.5µM*[quencher],?,·,-8%
NS(=O)(=O)c1cccc(NC(=O)c2cc(=O)c3ccccc3o2)c1,·,·,1,·
N#Cc1ccc(CN2CCCC3(CCN(C(=O)c4cnccn4)CC3)C2)cc1,·,·,1,·
CC1CCN(S(=O)(=O)c2ccc3nc(NCc4ccc(F)cc4)ccc3c2)CC1,?,?,·,0%
COc1cc(/C=N/NC(=O)c2cccc(NC(=O)c3ccccc3C)c2)ccc1O,·,·,-4,·
CC[C@]12CCCN3CCc4c(n(c5ccccc45)C(=O)C1)[C@H]32,-19%,-9%,4,-15%
COc1ccccc1C1NC(=O)c2n[nH]c(-c3cccs3)c21 (configuration not stated),-5%,-2%,·,-3%
O=C(Nc1ccccc1-c1nc2ccccc2[nH]1)c1ccc(S(=O)(=O)N2CCCCC2)cc1,?,13µM*,-2,6%
SMILES,Tau fluor cs,Tau FP inhib,Coupling enz,Tau ThT inhib
Cc1ccccc1C(=O)Nc1ccc2c(C#N)c3nc4ccccc4nc3n2c1,?,-9%,-19,5µM*
CCN(CC)c1ccc(C(=O)O)cc1,-16%,-21%,-1,-9%
CC(C)Cn1c(N)c(C(=O)NCC2CCCO2)c2nc3ccccc3nc21 (configuration not stated),?,-10%,-47*,?
CC(=C/C(=O)O)/C=C/c1ccco1,-20%,?,-2,14µM*
CCN(C(=O)Cn1c(C(=O)OC)cc2sc(Cl)cc21)c1cccc(C)c1,-2%,-6%,·,-2%
CN(Cc1ccco1)C(=O)c1ccc2c(c1)N(Cc1ccccc1F)C(=O)c1ccccc1S2,-11%,3%,·,-10%
COc1ccc(/C=N/Nc2cc(N(C)C)nc(N(C)C)n2)cc1,?,9%,-42*,?
COc1cc(NC(=O)c2cc3ccccc3cc2O)c(OC)cc1Cl,?,-12%,-7,?
CCOC(=O)c1c(C2COc3ccccc3O2)csc1NC(=O)c1ccccc1 (configuration not stated),-10%,-4%,2,-4%
Cc1cccc(CNC(=O)c2ccc(NC(=O)C3=CSCCO3)cc2)c1,·,·,-3,·
COc1cc([N+](=O)[O-])cc(/C=N/NC(=O)c2ccc(C)nc2)c1O,-11%,7%,5,11µM*
CC(C)N(Cc1ccccc1)C(=O)C1CCCN(c2ncnc3onc(-c4ccc(F)cc4)c23)C1 (configuration not stated),1%,1%,·,1%
Cc1ccc(C)n1-c1ccc(N2CCOCC2)cc1,-8%,-15%,-19,8.9µM*
COc1ccc(C(=O)c2cn(Cc3cccc(C)c3)c3cc4c(cc3c2=O)OCO4)cc1,-15%,-1%,·,-13%
CCc1ccc2oc(-c3cc(N)ccc3Cl)nc2c1,14µM*[quencher],10%,-2,?
N#C/C(=C\c1ccc(O)cc1)c1nc2ccccc2o1,?,-12%,5,?
CCOc1ccc(C2C(C#N)=C(N)SC(N)=C2C#N)cc1OC,-25%,-3%,-39*,?
COCC(=O)N1CCC2(CCCN(C(c3ccccc3)c3ccccc3)C2)CC1,·,·,5,·
Cc1ccccc1N1C(=O)c2sc3nc4c(c(=O)n3c2C1=O)CCC4,-6%,?,-4,?
CCOC(=O)CN1C(=O)S/C(=C/C=C/c2ccc(N(C)C)cc2)C1=O,0%,?,0,2.2µM*
COc1cccc(NS(=O)(=O)c2ccc3[nH]cc(C(=O)NC(C)c4ccccc4)c(=O)c3c2)c1 (configuration not stated),?,7.9µM*,·,11%
Cc1cc(O)c(C(C)C)cc1NC(=O)Nc1cccc2ccccc12,25µM*[quencher],18%,0,?
